Test results as given in PubChem BioAssay (NCATS).
Inconclusive results are not listed. Calls of active or inactive are those of the source. Unless noted, the call rests on the fitted dose curve; in most records, active means well fitted curve in the direction sought with a large enough effect; inconclusive means small, poorly fitted or top-dose-only effect, or another doubt; inactive means no such curve, though single readings can be large; an effect the other way counts as inactive or inconclusive.

What was measured:
[1] = AP1 Signaling Pathway (AID 357; active means well fitted curve in either direction with a large enough effect, not every such curve was filed as active; further: on the % scale 0 is the no-effect control and ±100 the full control effect); details: ME-180 AP-1-bla reporter, EGF-induced, beta-lactamase ratio, 5 h; at 7.69 µM (top of the series) unless noted
Method in brief: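 AP-1-bla ME-180 cells with beta-lactamase reporter under AP-1 response element, stimulated with EC50 EGF; compounds titrated, 5 hours at 37 degrees Celsius. CCF4 read at 460/530 nm ratio; positive and negative modulators judged by AC50.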

[2] = molecular target: Cytochrome P450 1A2 (Homo sapiens) (UniProt P05177); test: p450-cyp1a2 (AID 410; calls by dose curve;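 further: -100% = full effect of reference inhibitor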)
Method in brief: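 Read-out is luminescence from luciferin produced by CYP1A2 demethylation of Luciferin-ME (100uM, at Km). Detection reagent stopped the 60 min NADPH-dependent reaction; signals were normalized to 57 uM furafylline.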

[3] = NFAT Signaling Pathway (AID 444; active means well fitted curve in either direction with a large enough effect, not every such curve was filed as active;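 further: carbachol stimulus at about its EC50 of 1 µM final; on the % scale 0 is the no-effect control and ±100 the full control effect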); details: Jurkat NFAT-bla M1, carbachol, beta-lactamase ratio, 5 h; at 7.69 µM (top of the series) unless noted
Method in brief: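 Read-out: CCF4 FRET ratio (460 nm/530 nm) after 1 h RT dye loading, used for %activity and AC50 from titration series. Cells: Jurkat NFAT-β-lactamase/M1 line, treated with compound plus 1 uM carbachol for 5 h, 37 °C.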

[4] = Stat Signaling Pathway (AID 446; active means well fitted curve in either direction with a large enough effect, not every such curve was filed as active;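 further: ME-180 cervical cancer cells given 40 pM IL-6 alongside compound; SIE-controlled beta-lactamase reporter measured as 460/530 nm FRET emission ratio; on the % scale 0 is the no-effect control and ±100 the full control effect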); details: ME-180 (cervical carcinoma) SIE beta-lactamase reporter, IL-6 stimulated, 5 h; at 7.69 µM (top of the series) unless noted
Method in brief: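 FRET read-out (405 nm excitation, 460/530 nm emission) of a beta-lactamase reporter under a STAT-inducible element in ME-180 cervical carcinoma cells. Cells with compound receive 40 pM IL-6 for 5 h. Values are normalised to AC90 stimulation and AC90 JAK-inhibitor controls.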

[5] = molecular target: Glucocorticoid receptor (Homo sapiens) (UniProt P04150); test: GR-GFP Redistribution (AID 450;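 active means compounds whose dose series gives a full or clear partial fitted curve of increased nuclear translocation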; further: potency means the concentration at half of the fitted maximal effect); details: U2OS GR-GFP nuclear translocation, laser cytometry, 2 h
[6] = molecular target: Mitogen-activated protein kinase 10 (Mus musculus) (UniProt Q61831); test: JNK3 AlphaScreen Assay (AID 530; active means well fitted curve in either direction with a large enough effect, not every such curve was filed as active;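 further: kinase came from lysate of stimulated human HepG2 cells; signal reports phosphorylation of biotinylated GST-cJun 1-79 at Ser73 with 10 µM ATP; on the % scale 0 is the no-effect control and ±100 the full control effect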)
Method in brief: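 Kinase buffer: 20 mM Tris-HCl pH 7.6, 10 mM MgCl2, 1 mM DTT, 0.1 mM Na3VO4, 0.01% Tween-20; ATP 10 uM. Substrate biotin-GST-cJun(1-79), enzyme from activated HepG2 lysates. Detection by Ser73 phospho-antibody AlphaScreen.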

[7] = molecular target: Guanine nucleotide-binding protein G(i) subunit alpha-1 (Homo sapiens) (UniProt P63096); test: qHTS Assay for Inhibitors of RGS12 GoLoco Motif Activity (Green Fluorophore) (AID 879);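 further: 0% = labeled peptide with Gαi1 and full inhibition = labeled peptide alone without protein; negative values mean loss of peptide binding seen as reduced polarization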
Method in brief: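 A drop in FITC polarization marked displacement of the FITC-tagged RGS12 GoLoco peptide (10 nM) from Gαi1 (50 nM). Compounds were incubated 10 min at room temperature in Tris pH 7.5 buffer containing 150 mM NaCl, 0.1 mM GDP and 0.05% NP40; unlabeled peptide titration served as control.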

[8] = molecular target: Cytochrome P450 2C9 (Homo sapiens) (UniProt P11712); test: qHTS Assay for Inhibitors and Substrates of Cytochrome P450 2C9 (AID 883); further: potency means the concentration at half of the fitted maximal effect; nearly all actives have a fitted effect of over 60% in size
Method in brief: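 Inhibition of CYP2C9 is scored as loss of luminescence, with 57uM sulphaphenazole defining 100% inhibition. Substrate Luciferin-H is used at 100uM, equal to its KM; enzyme at 10nM in 25mM KPO4, 60 min at 37C with NADPH regeneration.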

[9] = molecular target: Cytochrome P450 3A4 (Homo sapiens) (UniProt P08684); test: qHTS Assay for Inhibitors and Substrates of Cytochrome P450 3A4 (AID 884); further: potency means the concentration at half of the fitted maximal effect; nearly all actives have a fitted effect of over 50% in size
Method in brief: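 Luminescent readout of luciferin produced by CYP3A4 (20 nM) dealkylation of Luciferin-PPXE, 25 uM (its KM). NADPH-driven reaction ran 60 min at RT after 10 min compound preincubation; data scaled to 57 uM ketoconazole as 100% inhibition.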

[10] = molecular target: Cytochrome P450 3A4 (Homo sapiens) (UniProt P08684); test: qHTS Assay for Activators of Cytochrome P450 3A4 (AID 885); further: nearly all actives have a fitted effect of over 65% in size
Method in brief: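 Luminescent readout of luciferin formed from 25 uM Luciferin-PPXE (KM level) by 20 nM CYP3A4 in 200 mM KPO4, with 60 min NADPH-driven reaction at room temperature after 10 min compound exposure. Ketoconazole (57 uM) defined 100% inhibition.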

[11] = qHTS Assay for Identification of Small Molecule Agonists for Thrombopoietin (TPO) Signaling Pathway (AID 917); further: on the % scale 0 is the no-effect control and ±100 the full control effect
Method in brief: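 Stimulation at the TPO EC50 (26 pM final) was used to detect activators. Ba/F3 mouse cells bearing human TPO receptor and a luciferase reporter under the Glycoprotein IIb promoter were exposed to compounds for 24 hrs at 37 C.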

[12] = molecular target: Muscarinic acetylcholine receptor M1 (Rattus norvegicus) (UniProt P08482); test: qHTS Assay for Antagonists of Acetylcholine Muscarinic M1 Receptor: Kinetic Measurement of Intracellular Calcium Response (AID 943);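 further: Fluo-4 calcium signal as peak divided by basal fluorescence over 4 min; nearly all actives have a fitted effect of over 75% in size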
Method in brief: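 Quantitative HTS in CHO-M1 (rat receptor) cells: 10 min compound exposure ahead of 100 nM carbachol, Fluo-4 fluorescence followed 4 min, value expressed as peak-to-basal ratio.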

[13] = molecular target: Muscarinic acetylcholine receptor M1 (Rattus norvegicus) (UniProt P08482); test: qHTS Assay for Antagonists of Acetylcholine Muscarinic M1 Receptor: Measurement of IP-One Response (AID 944); further: nearly all actives have a fitted effect of over 75% in size
Method in brief: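 Antagonism was measured as loss of carbachol-driven (EC80) IP1 accumulation in CHO cells carrying rat M1, using a homogeneous IP-One TR-FRET kit read at 620 and 665 nm.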

[14] = molecular target: Pyruvate kinase (Leishmania mexicana) (UniProt Q27686); test: qHTS Validation Assay for Inhibitors of Leishmania Mexicana Pyruvate Kinase (AID 945);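 further: 0% = DMSO only neutral control wells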
Method in brief: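 The enzyme is a highly purified E451W mutant of LmPYK used at 0.2 nM. It converts 0.5 mM PEP and 0.1 mM ADP over 1 h at room temperature; product ATP is quantified by luciferase luminescence relative to DMSO controls.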

[15] = molecular target: Pyruvate kinase PKM (Homo sapiens) (UniProt P14618); test: qHTS Assay for Activators of Human Muscle Pyruvate Kinase (AID 954; active means well fitted curve in the direction sought with a large enough effect, not every such curve was filed as active;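 further: 0% = uninhibited enzyme and -100% = no enzyme or full thiadiazolimine inhibition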)
Method in brief: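 ATP production by PKM2 detected via luciferase luminescence after 1 h room-temperature reaction (0.1 nM enzyme, PEP at Km 0.5 mM, ADP 0.1 mM, pH 7.2 imidazole buffer). Inhibition scaled to no-enzyme control; activation referenced to 0.3 nM enzyme wells.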

[16] = molecular target: Alpha-galactosidase A (Homo sapiens) (UniProt P06280); test: Counterscreen for Glucocerebrosidase Inhibitors: qHTS Assay for Human alpha-Galactosidase at pH 4.5 (AID 992); further: 0% is about no effect
Method in brief: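 Fluorogenic 1536-well qHTS at pH 4.5 (citrate, Tween-20): 2 nM enzyme, 80 uM 4-MU-alpha-galactoside, 20 min room temperature, NaOH/glycine stop. Titration 0.7 nM to 77 uM, data normalized to no-enzyme and full-activity controls, Hill-fitted AC50.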

[17] = molecular target: alpha-glucosidase (Oryza sativa, rice) (UniProt Q653V4); test: Counterscreen for Glucocerebrosidase Inhibitors: qHTS Assay for Rice alpha-Glucosidase at pH 5.0 (AID 997);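 further: 0% = full activity with enzyme and -100% = basal without enzyme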
Method in brief: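 Endpoint fluorogenic assay at pH 5.0: compounds (0.7 nM to 77 uM) titrated against 4 nM rice enzyme and 400 uM 4-MU-alpha-glucoside for 20 min at room temperature; NaOH/glycine stop, read ex 365/em 440 nm, Hill-fitted AC50.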

[18] = Validation of Assay for Modulators of Lamin A Splicing (AID 1459; active means well fitted curve in the direction sought with a large enough effect in the signal ratio; the % refers to the signal ratio;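 further: cells exposed to compound for two days before reading; 0% is about no effect; ratio rise marks activators and ratio drop marks inhibitors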)
Method in brief: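 S3 HeLa stably expressing lamin A-EGFP splicing minigene and DsRed2, 600 cells/well in Opti-MEM with 2% FBS, treated 48 h at 37C; laser-scanning cytometry gives GFP/RFP total intensity ratio; ancitabine positive control, 0.5% DMSO vehicle.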

[19] = molecular target: DNA repair nuclease/redox regulator APEX1 (Homo sapiens) (UniProt P27695); test: qHTS Validation Assay for Inhibitors of the Human Apurinic/apyrimidinic Endonuclease 1 (APE1) (AID 1705)
Method in brief: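 Fluorogenic double-stranded THF abasic-site substrate (5'-TAMRA/3'-BHQ-2), 50 nM final. Enzyme preincubated with compound 15 min at room temperature, then substrate added. Kinetic fluorescence (ex 525/em 598 nm) read three times at 60 s intervals; activity taken as third-minus-first read difference.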

Cytochrome P450 3A4 (Homo sapiens), sequence (P08684 whole entry, looked up): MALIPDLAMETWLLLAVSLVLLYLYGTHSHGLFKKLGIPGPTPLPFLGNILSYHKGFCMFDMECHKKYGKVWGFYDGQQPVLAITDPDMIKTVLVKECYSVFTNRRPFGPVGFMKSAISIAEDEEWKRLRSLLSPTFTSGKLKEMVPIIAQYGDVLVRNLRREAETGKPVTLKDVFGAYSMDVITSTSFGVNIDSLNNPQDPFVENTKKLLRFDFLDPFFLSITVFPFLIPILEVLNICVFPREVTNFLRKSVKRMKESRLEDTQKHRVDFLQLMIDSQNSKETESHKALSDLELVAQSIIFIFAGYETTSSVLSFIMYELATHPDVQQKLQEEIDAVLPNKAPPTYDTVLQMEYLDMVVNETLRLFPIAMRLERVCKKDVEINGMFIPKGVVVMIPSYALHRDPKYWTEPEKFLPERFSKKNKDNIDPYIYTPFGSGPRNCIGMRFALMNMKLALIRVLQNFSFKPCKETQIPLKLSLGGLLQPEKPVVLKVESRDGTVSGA
Muscarinic acetylcholine receptor M1 (Rattus norvegicus), sequence (P08482 whole entry, looked up): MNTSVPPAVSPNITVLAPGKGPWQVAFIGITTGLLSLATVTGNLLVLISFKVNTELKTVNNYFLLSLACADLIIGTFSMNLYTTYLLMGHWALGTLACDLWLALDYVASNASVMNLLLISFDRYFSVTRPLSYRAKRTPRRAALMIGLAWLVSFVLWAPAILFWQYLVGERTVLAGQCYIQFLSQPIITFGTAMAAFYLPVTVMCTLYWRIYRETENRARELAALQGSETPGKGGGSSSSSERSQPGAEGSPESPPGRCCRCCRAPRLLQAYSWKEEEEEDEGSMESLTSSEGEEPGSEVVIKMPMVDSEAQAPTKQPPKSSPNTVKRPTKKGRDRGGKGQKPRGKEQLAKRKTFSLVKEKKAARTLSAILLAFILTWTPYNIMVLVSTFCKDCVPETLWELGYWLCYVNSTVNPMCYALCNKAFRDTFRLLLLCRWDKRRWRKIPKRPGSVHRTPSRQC
Alpha-galactosidase A (Homo sapiens), sequence (P06280 whole entry, looked up): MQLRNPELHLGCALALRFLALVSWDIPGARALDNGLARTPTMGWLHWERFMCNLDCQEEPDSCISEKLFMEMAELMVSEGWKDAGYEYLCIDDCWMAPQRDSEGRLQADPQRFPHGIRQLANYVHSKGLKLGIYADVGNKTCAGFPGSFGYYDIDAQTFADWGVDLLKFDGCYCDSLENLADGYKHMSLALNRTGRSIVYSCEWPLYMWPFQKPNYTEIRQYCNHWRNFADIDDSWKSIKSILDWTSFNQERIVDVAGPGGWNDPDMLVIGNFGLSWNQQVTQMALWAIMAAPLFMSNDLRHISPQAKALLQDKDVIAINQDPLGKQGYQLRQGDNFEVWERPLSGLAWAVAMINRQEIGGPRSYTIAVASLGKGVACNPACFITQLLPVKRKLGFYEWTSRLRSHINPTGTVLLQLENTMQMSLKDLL
Pyruvate kinase (Leishmania mexicana), sequence (Q27686 2-499 E452W): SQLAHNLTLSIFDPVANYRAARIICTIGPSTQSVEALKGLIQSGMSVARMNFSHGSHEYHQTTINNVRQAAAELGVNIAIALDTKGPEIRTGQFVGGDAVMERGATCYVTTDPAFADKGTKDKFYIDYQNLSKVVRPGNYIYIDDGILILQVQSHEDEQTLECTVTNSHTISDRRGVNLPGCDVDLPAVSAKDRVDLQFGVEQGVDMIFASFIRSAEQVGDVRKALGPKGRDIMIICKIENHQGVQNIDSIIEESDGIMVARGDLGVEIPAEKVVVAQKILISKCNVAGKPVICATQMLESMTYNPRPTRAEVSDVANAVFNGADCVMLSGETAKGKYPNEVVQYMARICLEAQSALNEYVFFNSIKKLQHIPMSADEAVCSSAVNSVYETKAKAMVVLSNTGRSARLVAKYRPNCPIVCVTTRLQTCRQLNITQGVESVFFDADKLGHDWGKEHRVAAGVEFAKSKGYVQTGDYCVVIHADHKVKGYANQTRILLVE
Glucocorticoid receptor (Homo sapiens), sequence (P04150 whole entry, looked up): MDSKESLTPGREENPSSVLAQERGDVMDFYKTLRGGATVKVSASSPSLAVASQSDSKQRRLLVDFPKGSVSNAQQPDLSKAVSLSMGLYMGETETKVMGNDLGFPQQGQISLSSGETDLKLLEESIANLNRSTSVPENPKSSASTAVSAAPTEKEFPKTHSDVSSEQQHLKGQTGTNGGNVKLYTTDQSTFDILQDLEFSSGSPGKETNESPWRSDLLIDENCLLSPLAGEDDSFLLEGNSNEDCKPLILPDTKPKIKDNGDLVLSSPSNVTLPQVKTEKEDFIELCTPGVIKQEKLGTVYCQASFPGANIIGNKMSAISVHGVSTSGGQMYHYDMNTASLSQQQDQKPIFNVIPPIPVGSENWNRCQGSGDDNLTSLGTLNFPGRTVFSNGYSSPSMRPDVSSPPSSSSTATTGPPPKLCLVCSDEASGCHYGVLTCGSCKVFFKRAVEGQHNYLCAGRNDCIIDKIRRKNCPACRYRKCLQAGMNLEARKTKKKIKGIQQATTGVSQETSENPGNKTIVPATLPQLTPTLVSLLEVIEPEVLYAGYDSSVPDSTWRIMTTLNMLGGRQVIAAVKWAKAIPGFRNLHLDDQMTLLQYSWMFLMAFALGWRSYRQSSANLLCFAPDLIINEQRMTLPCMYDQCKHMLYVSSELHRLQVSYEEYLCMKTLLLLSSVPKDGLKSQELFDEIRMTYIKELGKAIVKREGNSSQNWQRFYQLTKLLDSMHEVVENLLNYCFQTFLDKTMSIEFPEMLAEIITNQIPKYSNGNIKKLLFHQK
Pyruvate kinase PKM (Homo sapiens), sequence (P14618 whole entry, looked up): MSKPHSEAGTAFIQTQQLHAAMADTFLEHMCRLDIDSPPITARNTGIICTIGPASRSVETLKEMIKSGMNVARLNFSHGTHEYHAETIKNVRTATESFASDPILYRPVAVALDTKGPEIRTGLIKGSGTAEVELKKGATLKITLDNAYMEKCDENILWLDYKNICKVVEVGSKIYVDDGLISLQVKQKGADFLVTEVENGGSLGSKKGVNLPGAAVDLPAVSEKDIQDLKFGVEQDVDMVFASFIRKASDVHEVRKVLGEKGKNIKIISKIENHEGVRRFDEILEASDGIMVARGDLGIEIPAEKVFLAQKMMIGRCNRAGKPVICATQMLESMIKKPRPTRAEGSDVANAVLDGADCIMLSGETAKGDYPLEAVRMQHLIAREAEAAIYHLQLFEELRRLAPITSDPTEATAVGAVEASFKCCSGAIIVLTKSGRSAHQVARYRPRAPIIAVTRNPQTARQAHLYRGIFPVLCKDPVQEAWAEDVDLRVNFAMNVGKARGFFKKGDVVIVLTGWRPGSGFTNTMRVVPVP
DNA repair nuclease/redox regulator APEX1 (Homo sapiens), sequence (P27695 whole entry, looked up): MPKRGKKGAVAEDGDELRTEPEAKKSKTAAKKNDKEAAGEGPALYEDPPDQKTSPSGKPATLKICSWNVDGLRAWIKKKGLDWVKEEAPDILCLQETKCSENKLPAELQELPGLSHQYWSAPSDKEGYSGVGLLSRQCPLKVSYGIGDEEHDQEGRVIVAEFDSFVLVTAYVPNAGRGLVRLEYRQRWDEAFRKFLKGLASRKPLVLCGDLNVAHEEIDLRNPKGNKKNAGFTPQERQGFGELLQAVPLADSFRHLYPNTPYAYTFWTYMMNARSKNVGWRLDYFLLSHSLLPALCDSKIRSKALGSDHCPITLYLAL
Cytochrome P450 1A2 (Homo sapiens), sequence (P05177 whole entry, looked up): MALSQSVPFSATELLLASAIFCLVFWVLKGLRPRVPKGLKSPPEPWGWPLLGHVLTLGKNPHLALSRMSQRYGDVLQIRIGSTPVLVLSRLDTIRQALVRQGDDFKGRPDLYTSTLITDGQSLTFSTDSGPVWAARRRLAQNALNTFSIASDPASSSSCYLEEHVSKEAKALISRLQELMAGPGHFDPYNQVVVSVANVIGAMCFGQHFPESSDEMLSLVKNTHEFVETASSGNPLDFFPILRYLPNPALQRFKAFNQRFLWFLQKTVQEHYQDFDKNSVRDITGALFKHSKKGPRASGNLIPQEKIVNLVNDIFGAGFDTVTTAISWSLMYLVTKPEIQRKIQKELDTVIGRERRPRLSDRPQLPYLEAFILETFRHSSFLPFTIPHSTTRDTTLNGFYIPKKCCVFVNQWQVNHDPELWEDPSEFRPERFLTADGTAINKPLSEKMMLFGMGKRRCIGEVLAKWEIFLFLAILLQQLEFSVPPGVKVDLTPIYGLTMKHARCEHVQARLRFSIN
Cytochrome P450 2C9 (Homo sapiens), sequence (P11712 whole entry, looked up): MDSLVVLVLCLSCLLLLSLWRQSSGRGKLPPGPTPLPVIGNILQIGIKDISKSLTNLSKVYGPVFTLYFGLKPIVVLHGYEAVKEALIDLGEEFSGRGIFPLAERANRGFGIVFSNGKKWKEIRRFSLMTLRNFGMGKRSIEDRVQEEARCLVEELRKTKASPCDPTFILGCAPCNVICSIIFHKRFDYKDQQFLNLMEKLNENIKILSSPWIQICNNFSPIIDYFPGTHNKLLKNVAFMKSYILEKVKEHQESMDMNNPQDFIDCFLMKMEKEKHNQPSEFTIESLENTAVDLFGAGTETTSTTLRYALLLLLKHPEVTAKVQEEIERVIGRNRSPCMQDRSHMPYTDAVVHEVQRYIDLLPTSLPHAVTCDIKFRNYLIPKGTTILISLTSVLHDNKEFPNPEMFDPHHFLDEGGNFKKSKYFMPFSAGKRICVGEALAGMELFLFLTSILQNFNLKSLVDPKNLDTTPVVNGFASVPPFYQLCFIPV
Guanine nucleotide-binding protein G(i) subunit alpha-1 (Homo sapiens), sequence (P63096 whole entry, looked up): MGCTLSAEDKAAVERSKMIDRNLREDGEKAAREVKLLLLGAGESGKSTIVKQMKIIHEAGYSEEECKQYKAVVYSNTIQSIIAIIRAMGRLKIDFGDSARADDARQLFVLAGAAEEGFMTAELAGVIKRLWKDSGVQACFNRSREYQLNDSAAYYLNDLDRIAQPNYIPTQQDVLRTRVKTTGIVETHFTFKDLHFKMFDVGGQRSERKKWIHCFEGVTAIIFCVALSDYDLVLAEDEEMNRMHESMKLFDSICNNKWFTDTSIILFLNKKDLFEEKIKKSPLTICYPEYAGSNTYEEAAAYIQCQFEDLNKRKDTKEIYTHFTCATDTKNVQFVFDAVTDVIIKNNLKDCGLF

COC(=O)c1c(-c2cc(OC)c(OC)c(OC)c2)c2ccc(OCc3ccccn3)cc2c(=O)n1-c1ccc(N)cc1
active: Potency [8] 3.98 µM | Potency [9] 0.398 µM
inactive: activity change, negative = inhibition [1] -16.9% [at 38 µM] | Potency [2] | activity change, negative = inhibition [3] 10.6% [at 38 µM] | activity, negative = inhibition [4] -8.64% [at 38 µM] | Potency [5] > 46 µM | outcome [6] | outcome [7] | Potency [10] | outcome [11] | Potency [12] | Potency [13] | Potency [14] | outcome [15] | outcome [16] | outcome [17] | outcome [18] | Potency [19]
